Compound activity as filed in PubChem BioAssay.
Compounds with a hit are over-represented: about 2.8% of the library has one in this group of screens.
Shn3 inh set2: inhibitors of Schnurri-3 3'UTR reporter in osteoblasts; inhibition, % at 12.5 µM; Clone20 osteoblast Shn3 3'UTR firefly luciferase, 24 h; 360,000 tested, 0.52% active; AID 588674;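 active means mean inhibition of at least 75% with every replicate also reaching 75%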;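 further: 0% = median of neutral control wells and 100% = pilot-screen positive control compound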
PAX8 inh HTS: lowers PAX8-driven luciferase in RMG-I cells. RMG-I TPO-luciferase reporter, SteadyGlo, 24 h. inhibition, % at 12.6 µM. 360,000 tested, 1.2% active. AID 652154;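 active means mean replicate inhibition at least 60% with every replicate also reaching 60%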;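 further: luciferase light reporting Pax8 driven TPO promoter activity; plate controls were median of neutral control wells for no effect and mitoxantrone controls for full effect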
LMP1 NFkB inh: Epstein-Barr LMP1 NF-kappaB reporter inhibition | AID 504558 | LMP1-induced NF-kappaB luciferase reporter cells, luminescence | 350,000 tested, 0.69% active | inhibition, % at 12.5 µM; in the data active means inhibition above about 41%;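 further: 0% = neutral control wells and 100% = reference inhibitor control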
NSD2 HMT inh: blocks human histone methyltransferase NSD2. 310,000 tested, 0.54% active. O96028. NSD2 peptide methylation, AlphaScreen, 120 min. inhibition, % at 12.5 µM; in the data active means inhibition above about 50%
N-glyco inh: blocks N-linked glycosylation in D54 reporter cells | 360,000 tested, 0.23% active | AID 588692 | reporter increase, % at 12.5 µM | D54 ERlucT glycosylation luciferase reporter, 24 h; percent of 100 nM tunicamycin response;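 active means mean luciferase reporter signal, scaled so untreated is 0 and the glycosylation-blocking control 100, at or above a set limit in every replicate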;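 further: luciferase carries N-glycosylation sites so blocking glycosylation raises the light; 0% = median of neutral control wells and 100% = median of 100 nM tunicamycin wells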
HIV Env fusion: HIV envelope-mediated fusion inhibition | 360,000 tested, 1.1% active | inhibition, % at 12.3 µM | HeLa-JRFL Env/CEM21 cell fusion, luciferase;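 active means mean replicate inhibition score of at least 50 and every replicate individually at or above 50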;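 further: 0% = plate neutral controls and 100% = maraviroc near 300 nM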
* marks the source's active call; other numbers are inactive results; x = not tested or not shown; [ ] = another dose, or the depositor's remark.

SMILES	Shn3 inh set2	PAX8 inh HTS	LMP1 NFkB inh	NSD2 HMT inh	N-glyco inh	HIV Env fusion
Oc1ccc2c3c1OC1c4[nH]c5ccccc5c4C[C@@]4(O)C(C2)N(CC2CC2)CC[C@]314 (stereo partly specified)	-6.9	x	1.3	x	-2.3	x
O=C(Cc1ccccn1)N1CCCCN2[C@H](C1)[C@H](c1ccc(Br)cc1)[C@@H]2CO	x	6.5	x	x	x	x
CN1CN(c2ccccc2)C2(CCN(CCCSc3ccccc3NC(=O)/C=C/c3ccccc3)CC2)C1=O	58.9	6.5	10.6	-0.8	30.4*	-168.6
COc1ccc2[nH]c(C)c(CCNCc3cc(OC)c(OC)c(OC)c3)c2c1	43.8	14.9	-1.1	2.8	2.0	5.9
CCc1ccccc1N1C(=O)/C(=C/c2ccc(N3CCN(C)CC3)o2)C(=O)NC1=S	-2.9	-19.9	-10.4	0.9	3.7	2.4
O=C(CCn1nc(-c2ccc(Cl)cc2)ccc1=O)N1CCC2(CC1)OCCO2	8.8	7.4	2.2	-0.1	0.3	1.1
CCC(=O)N1[C@@H]2Cn3c(ccc(-c4ccc(F)cc4)c3=O)[C@H]1[C@@H](C(=O)OC)[C@@H]2CO	x	-21.6	x	x	x	-4.3[16.7 µM]
N#Cc1cccc(-c2ccc([C@H]3[C@@H](CO)N4CCCCN(C(=O)Cc5ccncc5)C[C@@H]34)cc2)c1	x	13.8	x	x	x	x
CC(C)c1ccc(N2C(=O)CC(=O)NC2=O)cc1	-10.3	23.3	-4.5	12.0	1.8	11.8
COC1CCC(OC2CC(C3(C)CCC4(CC(O)C(C)C(C(C)/C=C(\C)C(=O)C(C)CC(C)C(=O)O)O4)O3)OC3(OC(C4OC(O)(CO)C(C)CC4C)CC3C)C2C)OC1C (stereo unspecified)	79.0	105.7*	-10.5	x	-14.8	47.3
N#CC1c2ccccc2-n2nncc2CN1Cc1cc(Cl)cc(Cl)c1 (stereo unspecified)	80.6	105.7*	62.4*	x	-19.1	-8.2
CC=Cc1ccc2n(c1=O)C[C@@H]1[C@@H](CO)[C@H](C(=O)OC)[C@H]2N1CC1CCCCC1 (mixture of isomers)	x	-1.7	x	x	x	x
Cc1ccccc1-c1ccc([C@@H]2[C@@H](CO)N3CCCCN(C(=O)Cc4ccccn4)C[C@@H]23)cc1	x	-1.6	x	x	x	x
Cc1ccccc1S(=O)(=O)N1[C@@H]2Cn3c(ccc(-c4cccnc4)c3=O)[C@H]1[C@@H](C(=O)O)[C@@H]2CO	x	8.7	x	x	x	x
CCOC(=O)[C@]12Cc3cc(OC)ccc3[C@H]1N(C1CCCCC1)C(=O)c1ccccc12	x	76.2*	x	x	x	-23.0
C[C@H]1CCC/C=C/[C@@H]2C[C@H](O)C[C@H]2[C@@H](O)/C=C/C(=O)O1	88.3*	118.9*	-48.8	-2.5	0.2	81.7*
O=[N+]([O-])c1ccc(C[n+]2c(-c3ccccc3)cc(-c3ccccc3)cc2-c2ccccc2)cc1	0.3	78.5*	1.1	x	4.1	9.0
COc1ccc(-c2ccc([C@@H]3[C@@H](CO)N4CCCCN(C(=O)Cc5ccncc5)C[C@@H]34)cc2)cc1	x	-16.4	x	x	x	x
COC(=O)C1=C(c2ccc(OC(F)(F)F)cc2)C[C@@H]2CC[C@H]1N2C(=O)N1CCC(C)CC1	56.6	9.2	20.2	x	-2.9	22.7
COC(=O)C1=C(c2cc3ccccc3s2)C[C@@H]2CC[C@H]1N2C(=O)NCC1CC1	44.7	13.0	-5.0	x	-3.6	-5.4
COC(=O)C[C@@H]1CC[C@@H]2NC[C@H](O)COC[C@H]2O1	x	6.0	x	x	x	7.9[16.7 µM]
COC(=O)C[C@]1(C(=O)OC)CN(C#N)N(c2ccc(Cl)cc2)C12c1ccccc1-c1ccccc12	97.2*	108.6*	89.9*	x	-19.2	-30.5
COc1ccc2c(c1)/C(=C/c1cnc[nH]1)C(=O)N2	-10.3	78.6*	88.1*	x	14.4	-112.9
COc1ccc(C[C@H]2NC[C@H](O)[C@H]2OC(C)=O)cc1	93.9*	102.8*	90.6*	x	-17.2	-0.3
COC(=O)[C@H]1[C@H](CO)[C@H]2Cn3c(ccc(C4=CCCC4)c3=O)[C@@H]1N2S(=O)(=O)c1cn(C)cn1	x	-2.4	x	x	x	x
SMILES	Shn3 inh set2	PAX8 inh HTS	LMP1 NFkB inh	NSD2 HMT inh	N-glyco inh	HIV Env fusion
COc1ccc(/C=N/N=C(/N)N[N+](=O)[O-])c(OC)c1	-24.8	x	0.3	-4.6	1.6	x
C[N+]1(C)[C@@H]2CC[C@H]1CC(OC(=O)C(CO)c1ccccc1)C2 (stereo partly specified)	-3.5	-5.3	80.0*	x	1.8	x
N#Cc1ccc(-c2ccc([C@H]3[C@@H](CO)N4CCCCN(C(=O)Cc5ccccc5)C[C@H]34)cc2)cc1	x	18.1	x	x	x	x
CN1CCN(Cc2nc3ccccc3n2C)CC1	2.2	-14.2	-0.2	-4.4	0.2	-110.0
Cc1nc2cc(-c3ccc(Cl)cc3)nn2c(C)c1CCC(=O)N1CCC2(CC1)OCCO2	49.0	-25.4	23.1	0.3	-1.6	79.1*
O=[N+]([O-])c1ccc(N2CCOCC2)c2c1no[n+]2[O-]	60.6	97.7*	0.4	3.5	-18.1	-229.4
O=C(CF)N(O)c1ccc(C=Cc2ccccc2)cc1	-2.9	-164.7	87.9*	-5.0	-8.3	-85.3
COC(=O)[C@H]1[C@H](CO)[C@H]2Cn3c(ccc(-c4cccnc4)c3=O)[C@@H]1N2S(=O)(=O)c1ccccc1F	x	-16.4	x	x	x	x
Cc1cccc(S(=O)(=O)N2[C@@H]3Cn4c(ccc(-c5ccccc5)c4=O)[C@H]2[C@@H](C(=O)O)[C@@H]3CO)c1	x	-6.9	x	x	x	x
CCOC(=O)[C@]12Cc3c(cc(OC)c(OC)c3OC)[C@H]1N(Cc1ccccc1)C(=O)c1ccccc12	6.8	21.9	-8.5	x	-1.7	63.7*
CCOC(=O)[C@]12Cc3cc(Cl)ccc3[C@H]1N(C(C)C)C(=O)c1ccccc12	x	86.0*	x	x	x	-35.5
O=[N+]([O-])c1cc(Cl)c(O)c(-[n+]2c(-c3ccccc3)cc(-c3ccccc3)cc2-c2ccccc2)c1	5.9	33.4	-0.1	1.1	8.8	-41.4
COc1ccc(O)c2c(=O)c3c(OC)cc4c(c3oc12)C1C=COC1O4 (stereo unspecified)	12.3	x	64.5*	x	1.0	x
COC(=O)C1=C(c2cc3ccccc3o2)C[C@@H]2CC[C@H]1N2C(=O)NCc1cccc2ccccc12	36.7	6.3	4.1	x	0.2	100.7*
COc1ccc(CNCCc2c(C)[nH]c3ccc(OC(F)(F)F)cc23)c(OC)c1	89.6*	13.0	20.9	9.8	-4.1	25.2
O=C(Cc1ccccn1)N1CCCCN2[C@H](CO)[C@H](c3ccc(-c4ccc(F)cc4)cc3)[C@H]2C1	x	0.7	x	x	x	x
Cc1cccc(N2C(=O)/C(=C/c3ccc(N4CCN(C)CC4)o3)C(=O)NC2=S)c1C	-14.0	-6.4	-9.4	50.6*	2.5	-14.6
Cc1ccccc1-n1c(/C=C/c2ccccn2)nc2ccccc2c1=O	9.5	47.0	-5.5	0.0	-5.9	10.9
COC12CCC3(CC1C(C)(O)C(C)(C)C)[C@H]1Cc4ccc(OC5OC(C(=O)O)[C@@H](O)C(O)[C@H]5O)c5c4[C@@]3(CCN1CC1CC1)C2O5 (stereo partly specified)	11.5	x	6.5	x	0.8	x
CCC1CN1P(=O)(N1CCCC1)N1CC1CC (stereo unspecified)	4.8	-4.4	0.9	-2.8	1.6	59.4*
O=C1CC(=O)N(c2ccc(Cl)cc2)C(=O)N1	16.5	-0.2	63.6*	-0.3	-0.5	2.0
